In PubChem BioAssay (NCI):
About 83,000 compounds went through this panel and 20% of them were active in at least one assay; those are over-represented in the sample as a whole.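 Single-concentration screen, 48 h exposure, 96-well plates. Endpoint: percent growth. Below 10 = active.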 Active and inactive are the calls of the source.

Experiments:
Experiment in all cases: NCI-60 one-dose screen, 48 h (100 = growth as untreated, 0 = no growth, -100 = all killed)
Settings in all cases: 10 µM unless noted
[1] = test system: T-47D breast
[2] = test system: BT-549 breast
[3] = test system: MDA-MB-435 melanoma
[4] = test system: SW-620 colon
[5] = test system: MCF7 breast
[6] = test system: HCT-116 colon
[7] = test system: HCC-2998 colon
[8] = test system: KM12 colon

Measured: growth

CCOc1cc(CCNS(=O)(=O)c2ccc(C)cc2)c(C(C)=O)cc1OCC
inactive: [1] 66% [100 µM] | [2] 73.4% [100 µM] | [3] 99.4% [100 µM] | [4] 92.9% [100 µM] | [5] 94.9% [100 µM] | [6] 77.6% [100 µM] | [7] 95.5% [100 µM] | [8] 67.2% [100 µM]

COc1ccc(-c2ccc(O)c(C(=O)/C=C/c3cc(OC)c(OC)c(OC)c3)c2)cc1
inactive: [1] 67% | [2] 90.4% | [3] 64.6% | [4] 88.6% | [5] 64.2% | [6] 68.8% | [7] 100% | [8] 79.9%

COC(=O)[C@H]1[C@H]2C[C@@H]3c4[nH]c5cc(OC)ccc5c4CCN3C[C@H]2C[C@@H](OC(=O)/C=C/c2cc(OC)c(OC)c(OC)c2)[C@@H]1OC
inactive: [1] 45% | [2] 67.8% | [4] 61.3% | [5] 29.1% | [7] 105% | [8] 40.5%
active: [3] 7.45% | [6] -28%

CC(=O)Nc1c(Cl)cc2c(c1Cl)Cc1cc([N+](=O)[O-])ccc1-2
inactive: [1] 53.4% | [2] 84.4% | [3] 81% | [4] 81.5% | [5] 27.8% | [6] 72.6% | [7] 87.4% | [8] 78.2%

CC[N+](CCCCCCCCCC[N+](CC)(c1ccccn1)c1ccccn1)(c1ccccn1)c1ccccn1
active: [3] -15.1% | [5] 7.81% | [6] 9.06% | [8] 5.01%
inactive: [1] 13.8% | [2] 19.1% | [4] 10.1% | [7] 13.3%

N#Cc1c(-c2ccccc2)cc(-c2ccccc2)n(CC(=O)O)c1=O
active: [3] -10.6%
inactive: [1] 45.3% | [2] 25.8% | [4] 32.8% | [5] 34.8% | [6] 39.2% | [7] 82.4% | [8] 41.3%

O=C(CSc1nnc(-c2cc(-c3ccccc3)nc3ccccc23)o1)c1ccc(Br)cc1
inactive: [1] 102% | [2] 96.9% | [3] 104% | [4] 107% | [5] 111% | [6] 101% | [7] 113% | [8] 107%

COc1cc(/C=N/OC(=O)Nc2ccccc2)cc(OC)c1OC
inactive: [1] 100% | [2] 105% | [3] 124% | [4] 108% | [5] 108% | [6] 94.3% | [7] 106% | [8] 113%

COc1cc(C(=O)/C=C/c2cccc(Nc3ccnc4cc(Cl)ccc34)c2)cc(OC)c1OC
active: [1] -46.4% | [2] -27.9% | [3] -16.1% | [4] -51.5% | [5] -40.3% | [6] -62.5% | [8] -8.69%
inactive: [7] 40.1%

COc1ccc(C(=O)/C=C/c2cccc(Nc3ccnc4cc(Cl)ccc34)c2)cc1
inactive: [1] 15.7% | [2] 20.6% | [3] 28.1% | [4] 19% | [5] 23.4% | [7] 68.8% | [8] 53%
active: [6] 9.57%

COC(=O)[C@H](Cc1cn(C)cn1)NC(=O)[C@@H](NC(=O)Nc1cc(C(F)(F)F)cc(C(F)(F)F)c1)C(C)C
active: [1] -71.8% [100 µM] | [2] -98% [100 µM] | [3] -87.3% [100 µM] | [4] -47.5% [100 µM] | [5] -64.1% [100 µM] | [6] -91.6% [100 µM] | [7] -86.7% [100 µM] | [8] -88.7% [100 µM]

N#CC(C#N)C(C#N)C#N
inactive: [1] 87.9% | [2] 89.5% | [3] 99.8% | [4] 99.1% | [5] 95.5% | [6] 86.8% | [7] 98.4% | [8] 102%

CC[n+]1c(/C=C/c2ccc(N3CCCC3)cc2)cccc1/C=C/c1ccc(N2CCCC2)cc1
active: [1] -61% | [2] -89.7% | [3] -70.7% | [4] -88.1% | [5] -85.5% | [6] -54.7% | [7] -82.5% | [8] -81.5%

C/C(=C\CCc1ccoc1)CC/C=C(\C)CCCN1CCOCC1
inactive: [1] 27.4% | [2] 58.9% | [3] 71.8% | [4] 57.8% | [5] 28.1% | [6] 39.2% | [7] 62.3% | [8] 56.9%

C(#Cc1ccccc1C#Cc1ccccn1)c1ccc(OCCCCCCOc2ccc(C#Cc3ccccc3C#Cc3ccccn3)cc2)cc1
inactive: [1] 36.5% | [2] 39.6% | [3] 25.6% | [4] 62.6% | [5] 21.1% | [6] 38.4% | [7] 58.8% | [8] 37.1%

O=C(c1ccc(N2CCOCC2)cc1[N+](=O)[O-])N1CCOCC1
active: [3] -32.2%
inactive: [1] 102% | [2] 104% | [4] 93.1% | [5] 127% | [6] 107% | [7] 108% | [8] 121%

COCCOCCOCCOCCOc1ccc2c(c1)C(=O)c1nc3ncccc3c(=O)n1-2
active: [2] -95.7% | [3] -100% | [4] -100% | [5] -64.6% | [6] -32.7% | [7] -68.1% | [8] -57%
inactive: [1] 11.3%

COc1ccc2[nH]c(=O)c(CNc3ccc(Nc4nccc(-c5ccc(Cl)cc5)n4)cc3)cc2c1
inactive: [1] 65.9% | [2] 104% | [3] 104% | [4] 105% | [5] 71.8% | [6] 91.1% | [7] 106% | [8] 85.4%

O=[N+]([O-])c1ccc(NS(=O)(=O)c2ccc(Cl)c(Cl)c2)cc1
inactive: [1] 60.2% | [2] 76.8% | [3] 88.9% | [4] 103% | [5] 79.7% | [6] 85.3% | [7] 68.9% | [8] 90.1%

Cc1nn2c(/C=C3/C(=O)Nc4cc(Cl)ccc43)c(-c3ccccc3)nc2s1
inactive: [2] 15.4% | [5] 21% | [7] 120% | [8] 78.7%
active: [1] -63% | [3] -14.8% | [4] -26.8% | [6] -79%

Clc1ccc2[nH]cc(-c3cncn3CCc3ccccc3)c2c1
inactive: [1] 13.2% | [2] 40.3% | [3] 50.9% | [4] 72.8% | [5] 53.2% | [6] 44.1% | [7] 89.2% | [8] 72.9%

Cc1ccc(OCC(=O)Nc2ccc(Oc3ccccc3)cc2)c([N+](=O)[O-])n1
inactive: [1] 23.4% | [2] 98.5% | [3] 96.7% | [4] 96.8% | [5] 58.3% | [6] 69.8% | [7] 81.1% | [8] 93.8%

COc1cc(C2CC(C3C(=O)N(C)C(=O)N(C)C3=O)=NN2c2cc(Cl)cc(Cl)c2)cc(OC)c1OC (stereo not drawn)
inactive: [1] 79.4% | [2] 99.2% | [3] 98% | [4] 94.7% | [5] 90.4% | [6] 87.3% | [7] 87.7% | [8] 91.8%

COc1cccc2c1C(=O)c1c(O)c3c(c(O)c1C2=O)C[C@@](O)(C(C)=O)C[C@@H]3O[C@H]1C[C@H](N)[C@H](O)[C@H](C)O1
active: [1] -12.2% | [2] -58.8% | [3] -98.7% | [4] -12.8% | [5] 0% | [6] 0.333% | [7] -70.4% | [8] -14.9%

NS(=O)(=O)c1ccc(-n2ncc3c(NC4CCCCC4)ncnc32)cc1
inactive: [1] 80.4% | [2] 108% | [3] 92.5% | [4] 113% | [5] 116% | [6] 93.6% | [7] 91.5% | [8] 83.6%

CCN(Cc1cccc(S(=O)(=O)[O-])c1)c1ccc(C(=C2C=CC(=[N+](CC)Cc3cccc(S(=O)(=O)O)c3)C=C2)c2ccccc2S(=O)(=O)O)cc1
inactive: [1] 90.3% | [2] 104% | [3] 94.2% | [4] 103% | [5] 90.2% | [6] 95.1% | [7] 97.8% | [8] 94.4%

CC(=O)N1N=C(c2ccc(Nc3ccnc4cc(Cl)ccc34)cc2)CC1c1ccc(Cl)cc1 (stereo not drawn)
active: [3] 6.15%
inactive: [1] 25.5% | [2] 54.7% | [4] 63.1% | [5] 25.6% | [6] 55.6% | [7] 44.4% | [8] 36.5%

Cc1ccc(C(NC(=O)c2ccccc2)c2ccc3cccnc3c2O)cc1 (stereo not drawn)
inactive: [1] 25.1% | [2] 25.5% | [3] 30% | [4] 31.3% | [5] 24.8% | [6] 22.8% | [7] 30.7% | [8] 26.5%

Nc1ccc(N=Nc2ccccc2)cc1[N+](=O)[O-]
inactive: [1] 59.8% | [2] 85.4% | [3] 101% | [4] 93.1% | [5] 24.1% | [6] 91.4% | [7] 103% | [8] 53.2%

Cc1cc(C)c(C(=O)c2cccs2)c(C)c1
inactive: [1] 102% | [2] 109% | [3] 122% | [4] 107% | [5] 99% | [6] 101% | [7] 106% | [8] 110%

CN(C)CCC(=O)Nc1ccc(-n2cc(-c3cccc(NC(=S)Nc4cccc(-c5cn(-c6ccc(NC(=O)CCN(C)C)cc6)nn5)c4)c3)nn2)cc1
active: [5] 5.07%
inactive: [1] 69.1% | [2] 81.6% | [3] 110% | [4] 17.4% | [6] 26.7% | [7] 101% | [8] 56.3%
